From PubChem BioAssay (NCATS)
Inconclusive results are not listed. A call without a number means that no potency is given here. Calls of active or inactive are those of the source. Calls follow the shape of the dose curve; as a rule, active = well fitted inhibition curve with a large enough effect; inconclusive = small, poorly fitted or top-dose-only effect; inactive = no such curve, though single readings can be large or run the other way.

Tests used:
[1] = tested on: Zika virus NS2B-NS3 protease (unlinked complex); assay: Primary screen GU Rhodamine qHTS for Zika virus inhibitors: Unlinked NS2B-NS3 protease assay (AID 1347159); also: nearly all actives have a fitted effect of over 60% in size
Outline: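 In dose–response format, inhibition of unlinked protease (25 nM) was measured with 1.5 microM bis-peptide Rhodamine110 substrate. Aprotinin served as the intraplate control.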

[2] = tested on: Zika virus NS2B-NS3 protease (linked construct); assay: Primary screen NINDS Rhodamine qHTS for Zika virus inhibitors (AID 1347160); also: nearly all actives have a fitted effect of over 55% in size
Outline: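 Each compound, titrated, sat 15 min with 25 nM linked protease before 1.5 microM Rhodamine110 substrate went in. Fluorescence gain over the next 15 min, in pH 8.0 Tris with Tween 20, gave Hill-fitted curves.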
Potency is read from the fitted curve at half-maximal effect.

Row | SMILES | Potency [1] | Potency [2] | activity change, negative = inhibition [1] | activity change, negative = inhibition [2]
1 | COc1ccc(-n2nc(C(N)=O)c3c2C(=O)N(c2ccc(N4CCCCC4=O)cc2)CC3)cc1 | inactive | inactive |  | 
2 | CNC(=O)c1cc(Oc2ccc(NC(=O)Nc3cc(C(C)(C)C)nn3-c3ccc4ncccc4c3)c(F)c2)ccn1 | inactive | inactive |  | 
3 | NC(=O)Nc1cc(-c2cccc(F)c2)sc1C(=O)N[C@H]1CCCNC1 | inactive | inactive |  | 
4 | COC(=O)Nc1ccc(-c2nc(N3CCOCC3)c3cnn(C4CCN(Cc5cccnc5)CC4)c3n2)cc1 | inactive | inactive |  | 
5 | Cc1ccc2nc(NC(=O)CSc3nc4c(c(=O)n3-c3ccccc3)SCC4)sc2c1 | inactive | inactive |  | 
6 | CCNC(=O)Nc1ccc2ncc(Nc3ccc(C)cc3)nc2n1 | 25.1 µM (active) | 35.5 µM (active) |  | 
7 | CC(C)CC(=O)Nc1n[nH]c2c1CN(C(=O)C1CCN(C)CC1)C2(C)C | inactive | inactive |  | 
8 | Cc1cn2cc(C(=O)N(C)CCO)cc(N[C@@H]3CCOc4cccc(C)c43)c2n1 | inactive | inactive |  | 
9 | CC1(C)CC(=O)c2c(C(F)(F)F)nn(-c3ccc(C(N)=O)c(NC4CCC(OC(=O)CN)CC4)c3)c2C1 (stereo not given) | inactive | inactive |  | 
10 | COc1cc(C(=O)N2CCC(N3CCN(C)CC3)CC2)ccc1Nc1ncc2c(n1)N(C)c1ccccc1C(=O)N2C | inactive | inactive |  | 
11 | CC(=O)Nc1sc2c(c1-c1nc3ccccc3s1)CNC2 | inactive | inactive |  | 
12 | COc1cccc2c(NCc3ccccc3)nc(-n3c(N)nc4ccccc43)nc12 | 50.1 µM (active) | inactive |  | 
13 | Fc1cc(-c2cccc3ncc(-c4cnn(C5CCNCC5)c4)nc23)cc(F)c1CN1CCOCC1 | inactive | inactive |  | 
14 | COc1cc2c(Oc3ccc(-c4cnc(Nc5ccc(F)cc5)n(C)c4=O)cc3F)ccnc2cc1OCCCN1CCOCC1 | inactive | inactive |  | 
15 | O=C(Nc1ncc(-c2cc(C(F)F)nn2-c2c(Cl)cccc2Cl)s1)C1CC1 | inactive | inactive |  | 
16 | C[C@@H](Oc1cc(-c2cnn(C3CCNCC3)c2)cnc1N)c1c(Cl)ccc(F)c1Cl | inactive | inactive |  | 
17 | CC(=O)c1c(C)c2cnc(Nc3ccc(N4CCNCC4)cn3)nc2n(C2CCCC2)c1=O |  |  | 5.34% [at 11.5 µM] (inactive) | 8.21% [at 4.91 µM] (inactive)
18 | OCCCNc1cc(-c2ccnc(Nc3cccc(Cl)c3)n2)ccn1 | inactive | inactive |  | 

Row | SMILES | Potency [1] | Potency [2] | activity change, negative = inhibition [1] | activity change, negative = inhibition [2]
19 | CS(=O)(=O)c1ccc(-c2cnc(N)c(C(=O)Nc3ccccc3)n2)cc1 | inactive | inactive |  | 
20 | O=C(Nc1cn[nH]c1-c1nc2ccc(CN3CCOCC3)cc2[nH]1)NC1CC1 | inactive | inactive |  | 
21 | Nc1nc(NCCNc2ncc(-n3ccnc3)c(-c3ccc(Cl)cc3Cl)n2)ccc1[N+](=O)[O-] | inactive | inactive |  | 
22 | COc1cccc2nc(-c3cccs3)nc(NN3C(=O)C=C(C)C3=O)c12 | inactive | inactive |  | 
23 | Cc1nc(N)ncc1-c1nc(N2CCOCC2)c2sc(C(C)(C)O)cc2n1 | inactive | inactive |  | 
24 | CNC(=O)c1ccccc1Nc1nc(Nc2ccc(N3CCOCC3)cc2OC)ncc1Cl | inactive | inactive |  | 
25 | CCCNC(=O)Nc1ccc(Oc2ncnc3cc(OC)c(OC)cc23)cc1Cl | inactive | inactive |  | 
26 | CCc1cc2c(cc1N1CCC(N3CCOCC3)CC1)C(C)(C)c1[nH]c3cc(C#N)ccc3c1C2=O | inactive | inactive |  | 
27 | COc1cc2c(Oc3ccc4[nH]c(C)cc4c3F)ncnc2cc1OCCCN1CCCC1 | inactive | inactive |  | 
28 | CC1(O)CC(c2nc(-c3ccc4ccc(-c5ccccc5)nc4c3)c3c(N)nccn23)C1 (stereo not given) | inactive | inactive |  | 
29 | O=C1CCC[C@@H]2[C@H]3CCC[N+]4([O-])CCC[C@@H](CN12)[C@@H]34 (stereo not given in full) | inactive | inactive |  | 
30 | COc1cc2nccc(Oc3ccc(NC(=O)C4(C(=O)Nc5ccc(F)cc5)CC4)cc3)c2cc1OC | inactive | inactive |  | 
31 | CC1COC2(CCN(c3nc(=O)c4cc(C(F)(F)F)cc([N+](=O)[O-])c4s3)CC2)O1 (stereo not given) | inactive | inactive |  | 
32 | COc1cc2c(NC3CCN(C(C)C)CC3)nc(C3CCCCC3)nc2cc1OCCCN1CCCC1 | inactive | inactive |  | 
33 | COc1ccc2c(c1)CC[C@@H](CN(C)CC(=O)O)[C@H]2c1ccccc1 | inactive | inactive |  | 
34 | CC(C)c1nn(-c2c(Cl)cccc2Cl)c2nc(Cc3ccc(OCCO)cc3)[nH]c(=O)c12 | inactive | inactive |  | 
35 | Cc1coc2c1C(=O)C(=O)c1c-2ccc2c1CCCC2(C)C | 22.4 µM (active) | 14.1 µM (active) |  | 
